Test results taken from PubChem BioAssay (NCATS).
Values joined by “and” are separate entries in the source; they are usually repeats but may differ in a detail not shown here. Identical values can stand only once. Results filed as inconclusive are left out. Where a call stands in place of a potency, no number is given. Active and inactive are the calls of the source. The call rests on the fitted dose curve; in most records, active means well fitted cell-killing curve with a large enough effect; inconclusive means small, poorly fitted or top-dose-only effect; inactive means no such curve, though single readings can be large or run the other way. Non-standard residues stand in square brackets, D forms with d. Residues, ends and D or L forms follow the SMILES beside them. *: point of attachment. Sta = CC(C)C[C@H](N)[C@@H](O)CC(=O)O; Isovaleryl = CC(C)CC(=O)*

Test: qHTS of pediatric cancer cell lines to identify multiple opportunities for drug repurposing: Primary screen for LAN-5 cells (AID 1347100)
Conditions: LAN-5 neuroblastoma viability, CellTiter-Glo luminescence, 48 h; series mostly up to 46 µM
From the text: Drug repurposing or repositioning has been offered as a strategy for drug development in oncology programs. This approach has special potential for childhood cancers and other rare or orphan diseases, where the expected return on new drug development has been a disincentive to pharmaceuticals.
In this project we exploit the poly-pharmacology of drugs to discover new indications via phenotypic screening of a panel of 19 well-characterized cell lines derived from solid tumors seen in children and adolescents. The goal is to identify approved drugs with previously unrecognized anticancer properties that has the potential to reveal new mechanisms and biological processes involved in carcinogenesis or drug resistance. We employed a titration-based paradigm (quantitative high-throughput screening or qHTS), where all compounds were tested at multiple concentrations for their effect on cell viability. Concentration-response curves (CRCs) were derived directly from the primary screen, and both potency and efficacy values were used to identify compounds with robust bioactivity profiles. We screened the NIH Chemical Genomics Center (NCGC) Pharmaceutical Collection (NPC) and Mechanism Interrogation Plate (MIPE) small molecule collections of approved and investigational compounds against these cell lines; and measured metabolically active cells after 48 hours of compound treatment as a proxy for cell viability.
Assay Submitter: Nathalia J. Martinez, National Center for Advancing Translational Sciences, National Institutes of Health, Rockville, MD, USA; email: natalia.martinez@nih.gov
[1] Shen, M et al. Quantitative high-throughput phenotypic screening of pediatric cancer cell lines identifies multiple opportunities for drug repurposing. Oncotarget 2017 Dec 19;9(4):4758-4772. PMID 29435139.
The cells were obtained from University of North Carolina (UNC), Pediatric Preclinical Testing Program (PPT), and Coriell Institute (CI).
qHTS cell viability assay:
Cells were assayed in growth media at a density of 500-1,000 cells/well. Five microliters of cells were dispensed into 1,536-well, white, solid-bottom, TC-treated plates (Greiner Bio One) using a multidrop dispenser and incubated at 37 degrees C, 5% CO2, under a humidified atmosphere for 5 hours. Twenty-three nanoliters of compounds and controls (neutral control DMSO or positive control bortezomib at final concentration of 2.3 µM) were subsequently transferred by Kalypsys pintool. For primary screens, the MIPE collection was tested at 11-point dilutions (final concentrations range from 0.78 nM to 46 µM) and the NPC collection at 8-point dilutions (final concentrations range from 0.59 nM to 46 µM). Compounds tested in follow-up screens were assayed at 11-point dilutions. Cells were incubated for 48 hours, followed by addition of 3 µL of CellTiter-Glo (Promega). After a 15 min incubation at room temperature, samples were analyzed for luminescence intensity using a ViewLux High-throughput CCD imager equipped with clear filters.
Potency means the concentration at half of the fitted maximal effect.

SMILES | Potency
O=P(O)(O)C(O)(Cn1ccnc1)P(=O)(O)O | inactive
Nc1cc(C(Cl)=C(Cl)Cl)c(S(N)(=O)=O)cc1S(N)(=O)=O | inactive
COc1ccccc1N1CCN(CCN(C(=O)C2CCCCC2)c2ccccn2)CC1 | inactive
CC(C)(S)[C@@H](N)C(=O)O | inactive
Nc1nc(OCc2ccccc2)c2[nH]cnc2n1 | inactive
CC(=O)N1CCN(c2ccc(OC[C@H]3CO[C@](Cn4ccnc4)(c4ccc(Cl)cc4Cl)O3)cc2)CC1 | 18.7 µM (active)
CCCCCCCCCCCCCCCCCCCCCCO | inactive
CC1Cc2ccccc2N1NC(=O)c1ccc(Cl)c(S(N)(=O)=O)c1 (stereo not given) | inactive
NC(=O)Cc1cccc(C(=O)c2ccccc2)c1N | inactive
CCN(CC)CCOc1ccc(Nc2ncc3cc(-c4c(Cl)cccc4Cl)c(=O)n(C)c3n2)cc1 | 1.05 µM (active)
COc1c2occc2cc2ccc(=O)oc12 | inactive
Cc1cc2cc3c(C)cc(=O)oc3c(C)c2o1 | inactive
Cc1nc2n(c(=O)c1CCN1CCC(c3noc4cc(F)ccc34)CC1)CCCC2 | inactive
O=c1cc(N2CCOCC2)oc2c(-c3ccccc3)cccc12 | inactive
NNc1nncc2ccccc12 | inactive
CC1(C)NC(=O)N(c2ccc([N+](=O)[O-])c(C(F)(F)F)c2)C1=O | inactive
COc1cc2c(N3CCN(C(=O)Nc4ccc(OC(C)C)cc4)CC3)ncnc2cc1OCCCN1CCCCC1 | 18.7 µM (active)
CC(C)CC(=O)N[C@H](C(=O)N[C@H](C(=O)N[C@@H](CC(C)C)[C@@H](O)CC(=O)N[C@@H](C)C(=O)N[C@@H](CC(C)C)[C@@H](O)CC(=O)O)C(C)C)C(C)C (Isovaleryl-VV[Sta]A[Sta]-OH) | inactive
N[C@@H](Cc1cc(I)c(Oc2cc(I)c(O)c(I)c2)c(I)c1)C(=O)O | inactive
COc1c(O)cc2c(c1O)[C@@H]1O[C@H](CO)[C@@H](O)[C@H](O)[C@H]1OC2=O | inactive

SMILES | Potency
O=C(O)c1cccnc1Nc1cccc(C(F)(F)F)c1 | inactive
CC(C)C[C@H](NC(=O)[C@H](Cc1ccccc1)NC(=O)c1cnccn1)B(O)O | 0.0166 µM (active)
S=c1nc[nH]c2nc[nH]c12 | 1.5 µM (active) and 2.96 µM (active)
COc1cc(OC)c(C(=O)CCCN2CCCC2)c(OC)c1 | inactive
CCOC(=O)C1=C[C@@H](OC(CC)CC)[C@H](NC(C)=O)[C@@H](N)C1 | inactive
Cc1nccn1CC1CCc2c(c3ccccc3n2C)C1=O (stereo not given) | inactive
CCOC(=O)c1c(C)n(C)c2ccc(O)cc12 | inactive
O=C(O)c1cc(=O)c2c(OCC(O)COc3cccc4oc(C(=O)O)cc(=O)c34)cccc2o1 | inactive
Cc1cc(C2CCCCC2)n(O)c(=O)c1 | 7.43 µM (active)
CN1CCC(=C2c3ccccc3CCc3sccc32)CC1 | inactive
Nc1cccc2c1CN(C1CCC(=O)NC1=O)C2=O (stereo not given) | inactive
Cc1cc2c(s1)Nc1ccccc1N=C2N1CCN(C)CC1 | inactive
Cc1c(OCC(F)(F)F)ccnc1CS(=O)c1nc2ccccc2[nH]1 (stereo not given) | inactive
CN(C)CCc1c[nH]c2ccc(Cn3cncn3)cc12 | inactive
Nc1ccc(S(N)(=O)=O)cc1 | inactive
C[C@H](Cn1cnc2c(N)ncnc21)OCP(=O)(O)O | inactive
O=C(CS(=O)Cc1ccco1)NCC=CCOc1cc(CN2CCCCC2)ccn1 (stereo not given) | inactive
CC(C)[C@H](N)C(=O)OCCOCn1cnc2c(=O)[nH]c(N)nc21 | inactive
CC(=O)Nc1ccc(O)cc1 | inactive
C[C@@H](N)C1CCC(C(=O)Nc2ccncc2)CC1 (stereo not given in full) | inactive
